PubChem BioAssay (NCATS)
Inconclusive results are not listed. Activity calls are given as the source filed them. Calls come from the whole dose curve; as a rule, active = well fitted inhibition curve with a large enough effect; inconclusive = small, poorly fitted or top-dose-only effect; inactive = flat fitted curve, though single readings scatter. Where a SMILES comes first, the peptide text is derived from it. [ ]: non-standard residue; d: D form. ξ: configuration not given here. ξPhe(βξ-Me) = CC(c1ccccc1)C(N)C(=O)O; GABA = NCCCC(=O)O

target: Calcium and integrin-binding protein 1 (Homo sapiens) (UniProt Q99828); assay: Primary qHTS for Identification of Calcium Integrin Binding Protein 1 (CIB1) Competitor (AID 1508620); conditions: CIB1-GST / FITC-alphaIIb peptide fluorescence polarization; series mostly up to 57.7 µM; activity change, negative = inhibition: at the top concentration;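 note: GST tagged CIB1 binding a fluorescein labelled alphaIIb integrin peptide tracer; top concentration of the series differs between compounds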
Procedure, shortened: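 Fluorescence polarization competition: CIB1-GST (1 uM final) preincubated with compound 15 min at room temperature, then FITC-labeled alphaIIb peptide (100 nM final) added for another 15 min. Polarization read at Ex 480/Em 540.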
% is set by controls: 0 for no effect and ±100 for the full control effect.

Calcium and integrin-binding protein 1 (Homo sapiens), sequence (Q99828 whole entry, looked up): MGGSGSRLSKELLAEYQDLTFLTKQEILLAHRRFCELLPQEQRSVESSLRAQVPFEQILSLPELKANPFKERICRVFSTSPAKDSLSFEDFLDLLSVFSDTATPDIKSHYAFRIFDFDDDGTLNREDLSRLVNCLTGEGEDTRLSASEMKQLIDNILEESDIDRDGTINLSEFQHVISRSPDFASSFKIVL

Q: `CCC(CCO[C@@H]1O[C@H](CO[C@H]2OC[C@](O)(CO)[C@H]2O)[C@@H](O)[C@H](O)[C@H]1O)C(C)(C)O` (some centres not stated) was tested. Which “activity change, negative = inhibition” value did it give?
A: 5.23% (inactive)

Q: How did the “activity change, negative = inhibition” value turn out when `C[C@@H]1CC[C@]2(C(=O)O)CC[C@]3(C(=O)O)C(=CCC4[C@@]5(C)CC[C@H](O[C@@H]6O[C@@H](C)[C@H](O[C@@H]7O[C@H](CO)[C@@H](O)[C@H](O)[C@H]7O)[C@@H](O)[C@H]6O)C(C)(C)C5CC[C@]43C)C2[C@H]1C` (some centres not stated) was run?
A: 1.01% [at 30.2 µM] (inactive)

Q: Which “activity change, negative = inhibition” value does the source give for `C[C@@H]1O[C@@H](O[C@H]2[C@H](O[C@H]3[C@H](O[C@H]4CC[C@@]5(C=O)C(CC[C@]6(C)C5CC=C5C7CC(C)(C)C[C@@H](O)[C@]7(C)CC[C@]56C)C4(C)C)O[C@H](C(=O)O)[C@@H](O)[C@@H]3O)OC[C@@H](O)[C@@H]2O)[C@H](O)[C@H](O)[C@H]1O` (some centres not stated) here?
A: -3.09% [at 30.2 µM] (inactive)

Q: Which “activity change, negative = inhibition” value does the source give for `O=C(/C=C/c1ccc(O)cc1)OCC1=CC2OC(=O)C3=CO[C@@H](O[C@@H]4O[C@H](CO)[C@@H](O)[C@H](O)[C@H]4O)[C@H]1[C@@H]32` (some centres not stated) here?
A: -0.472% (inactive)

Q: With `C=C1CC2C3(C)C(O)CC(=O)C(C)(C)C3C(OC(C)=O)C(OC(C)=O)C2(C)C2C(=O)OC(C)(C(=O)OC)C(=O)C12C` (configuration not stated) as the compound, how does the “activity change, negative = inhibition” value read?
A: -17.3% (inactive)

Q: With `C/C=C(\C)C(=O)O[C@@H]1CC2[C@@H](CC=C3C[C@@H](O[C@H]4C[C@H](OC)[C@H](O[C@H]5C[C@H](OC)[C@H](O[C@H]6C[C@H](OC)[C@H](O[C@H]7C[C@@H](OC)[C@H](O[C@@H]8O[C@H](CO)[C@@H](O)[C@H](O)[C@H]8O)[C@@H](C)O7)[C@@H](C)O6)[C@@H](C)O5)[C@@H](C)O4)CC[C@@]32C)[C@@]2(O)CC[C@H](C(C)=O)[C@@]12C` (some centres not stated) as the compound, how does the activity change, negative = inhibition read?
A: 0.036% [at 12.4 µM] (inactive)

Q: How did the “activity change, negative = inhibition” value turn out when `CC1(O)CCC2C(C(=O)O)=COC(OC3OC(CO)C(O)C(O)C3OC(=O)/C=C/c3ccc(O)cc3)C21` (configuration not stated) was run?
A: -3.85% (inactive)

Q: Which “activity change, negative = inhibition” value does the source give for `CC(C)CC1NC(=O)C(C(C)c2ccccc2)NC(=O)C(C(C)C)NC(=O)C(C)NC(=O)CCCNC(=O)C(Cc2c[nH]c3ccccc23)NC(=O)C(C)NC1=O` (stereo not drawn) (cyclo([GABA]AV[ξPhe(βξ-Me)]LAW); configuration not given here) here?
A: 4.87% [at 30.2 µM] (inactive)

Q: With `COc1c(OC2OC(CO)C(O)C(O)C2O)ccc(O)c1C(=O)OCc1ccccc1O[C@@H]1O[C@H](CO)[C@@H](O)[C@H](O)[C@H]1O` (some centres not stated) as the compound, how does the “activity change, negative = inhibition” value read?
A: 1% [at 30.2 µM] (inactive)

Q: `C=C1CC[C@@H]2[C@](C)(CC[C@H](O)[C@@]2(C)CCC=C(C)C)[C@@H]1Cc1c[nH]c2ccccc12` was tested. Which “activity change, negative = inhibition” value did it give?
A: 3.84% (inactive)

Q: How did the activity change, negative = inhibition turn out when `C[C@@H]1O[C@@H](O[C@H]2[C@H](OC(=O)[C@]34CCC(C)(C)C[C@H]3C3=CCC5[C@@]6(C)C[C@H](O)[C@H](O[C@@H]7O[C@H](CO)[C@@H](O[C@@H]8O[C@H](CO)[C@@H](O)[C@H](O)[C@H]8O)[C@H](O)[C@H]7O)[C@@](C)(CO)C6[C@H](O)C[C@@]5(C)[C@]3(C)C[C@H]4O)OC[C@H](O)[C@@H]2O)[C@H](O)[C@H](O)[C@H]1O[C@@H]1OC[C@@H](O)[C@H](O[C@@H]2OC[C@](O)(CO)[C@H]2O)[C@H]1O` (some centres not stated) was run?
A: 4.23% [at 12.4 µM] (inactive)

Q: Which “activity change, negative = inhibition” value does the source give for `NC(Cc1c[nH]c2ccccc12)C(=O)NC(CCC(=O)O)C(=O)O` (configuration not stated) here?
A: -2.93% [at 114 µM] (inactive)

Q: How did the activity change, negative = inhibition turn out when `C[C@@H]1O[C@@H](O[C@@H]2[C@@H](O)[C@H](O[C@@H]3[C@@H](O)[C@@H](O)[C@H](O[C@H]4[C@H](OC(=O)[C@]56CCC(C)(C)C[C@H]5C5=CCC7[C@@]8(C)C[C@H](O)[C@H](O[C@@H]9O[C@@H](C)[C@H](O)[C@@H](O)[C@H]9O)[C@@](C)(CO)C8CC[C@@]7(C)[C@]5(C)C[C@H]6O)O[C@H](C)[C@H](O)[C@@H]4O)O[C@H]3C)OC[C@H]2O)[C@H](O)[C@H](O)[C@H]1O` (some centres not stated) was run?
A: 1.34% [at 12.4 µM] (inactive)

Q: `CC1NC(=O)CNC(=O)C(C(C)C)NC(=O)C2CCCN2C(=O)C(C(C)C)NC(=O)C(Cc2c[nH]c3ccccc23)NC1=O` (configuration not stated) (cyclo(GAWVPV); configuration not given here) was tested. Which “activity change, negative = inhibition” value did it give?
A: 0.42% [at 30.2 µM] (inactive)

Q: For `CCC(C)C(=O)O[C@@H]1[C@@H](O)[C@@H](O[C@H]2O[C@H](CO)[C@@H](O)[C@H](O)[C@H]2O)O[C@H](CO)[C@H]1O` (some centres not stated), which “activity change, negative = inhibition” value is on record?
A: 1.39% (inactive)

Q: With `COC(=O)C12C(=O)C(C)=C(O)C1(C)C(C)=CC1C34CCC(OC3=O)C(C)(C)C4CCC12C` (configuration not stated) as the compound, how does the “activity change, negative = inhibition” value read?
A: 4.73% (inactive)

Q: Which “activity change, negative = inhibition” value does the source give for `CCCOc1ccn2c(C(C)=O)cc(-c3ccccc3S(C)(=O)=O)c2c1` here?
A: -1.09% [at 114 µM] (inactive)
